Shown are actives, neighbours in structure and some others; about 9% of the full set was active somewhere.
ALOX12 inh: inhibitors of human 12S-lipoxygenase ALOX12; P18054; purified 12hLO, xylenol orange hydroperoxide absorbance; Potency, µM (series often up to 108 µM), actives largely listed as inhibitors; 580,000 tested, 1.1% active; AID 1671190
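Hydroperoxide product was detected by ferrous iron/xylenol orange as the 573 to 405 nm absorbance ratio. Arachidonic acid at 40 uM (final) was turned over for 30 min at room temperature by 150 nM human 12hLO, pH 7.0 Hepes buffer, after 15 min compound preincubation.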
JMJD2A Tudor: inhibitors of human JMJD2A Tudor domain | AlphaScreen JMJD2A-Tudor / H3K4me3 peptide binding | Potency, µM (series often up to 114 µM), most hits filed as inhibitors | 390,000 tested, 4.4% active | AID 504339; note: nearly all actives have a fitted effect of over 50% in size
BAZ2B block: BAZ2B (human) inhibition; AID 504333; AlphaScreen BAZ2B-H3K14Ac peptide displacement; Potency, µM (doses to about 114 µM), most hits filed as inhibitors; 360,000 tested, 4.4% active; Q9UIF8; note: nearly all actives have a fitted effect of over 60% in size
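Multi-concentration screen (max 110 uM) measuring displacement of acetylated histone H3 peptide from BAZ2B by AlphaScreen, using 50 nM protein, 50 nM peptide and 10 ug/mL streptavidin donor plus Ni-chelate acceptor beads.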
HP1b binding inh: HP1-beta chromodomain-methylated histone interaction inhibition; P83916; AlphaScreen HP1-beta / biotin-H3K9me3 peptide binding; Potency, µM (doses to about 114 µM), hits mostly inhibitors; 390,000 tested, 0.56% active; AID 540317; note: nearly all actives have a fitted effect of over 70% in size
Target sequence (P83916 whole entry, looked up): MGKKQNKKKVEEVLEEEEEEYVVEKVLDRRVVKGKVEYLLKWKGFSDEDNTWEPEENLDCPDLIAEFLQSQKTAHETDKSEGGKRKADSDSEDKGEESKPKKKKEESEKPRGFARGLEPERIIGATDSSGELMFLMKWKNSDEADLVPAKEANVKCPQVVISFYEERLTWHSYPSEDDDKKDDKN
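Compound inhibition of the preformed complex between 50 nM HP1-beta and 50 nM biotinylated H3K9me3 peptide was read by AlphaScreen. Buffer was PBS pH 7.4 with 0.01% Tween-20. Incubations ran 30 min at room temperature, with 10 ug/mL donor/acceptor beads.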
G9a inh: inhibitors of human histone lysine methyltransferase G9a | Potency, µM (titrated, usually from 102 µM), hits mostly inhibitors | 350,000 tested, 8.8% active | G9a H3K9 monomethylation, AlphaScreen, 2 h; note: nearly all actives have a fitted effect of over 75% in size
Target sequence (Q96KQ7 913-1193 limits assumed): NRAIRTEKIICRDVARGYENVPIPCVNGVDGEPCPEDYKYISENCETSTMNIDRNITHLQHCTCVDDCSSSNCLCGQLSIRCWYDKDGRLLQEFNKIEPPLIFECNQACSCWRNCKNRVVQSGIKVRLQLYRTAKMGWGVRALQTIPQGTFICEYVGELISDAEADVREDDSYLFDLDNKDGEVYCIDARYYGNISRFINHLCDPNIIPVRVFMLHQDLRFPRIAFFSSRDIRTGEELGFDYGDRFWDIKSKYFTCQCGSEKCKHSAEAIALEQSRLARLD
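Signal arises when biotinylated H3K9 peptide, once monomethylated, bridges streptavidin donor and antibody-captured acceptor beads. Enzyme at 20 nM was preincubated 15 min with test compounds; peptide 500 nM and SAM 20 uM then reacted for 2 h.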
PLK1 PBD inh: blocks phosphopeptide binding to human PLK1 polo-box domain; 360,000 tested, 2.8% active; Plk1 PBD binding of FITC phosphopeptide, fluorescence polarization; P53350; Potency, µM, most hits filed as inhibitors; AID 720504; note: series mostly up to about 57 µM; nearly all actives have a fitted effect of over 65% in size
Hits are given with their value; 0 = inactive; ? = inconclusive; - = no result given; [ ] = remark or other dose. Calls come from the whole dose curve; as a rule, active = well fitted curve in the direction sought with a large enough effect; inconclusive = small, poorly fitted or top-dose-only effect, or another doubt; inactive = no such curve, though single readings can be large; an effect the other way counts as inactive or inconclusive.

SMILES	ALOX12 inh	JMJD2A Tudor	BAZ2B block	HP1b binding inh	G9a inh	PLK1 PBD inh
O=C(NCC(=O)N1CCCCCC1)c1ccc(Cl)cc1	0	?	0	0	0	6.7µM
COc1ccc(-n2ncc3c2CC(C)(C)CC3NC(=O)c2c(C)cc(=O)oc2C)cc1 (stereo unspecified)	0	?	0	0	?	24µM
COC(=O)c1ccc(COC(=O)/C=C/c2ccc(OCC#N)c(OC)c2)cc1	0	-	-	-	-	-
CN(CC(=O)Nc1cccc(F)c1)C(=O)COc1ccc2c(c1)CCC2	0	0	-	0	-	0
Cc1ccc(C(=O)N(Cc2cc3ccc(F)cc3nc2N2CCC(O)CC2)CC2CCCO2)cc1 (stereo unspecified)	0	-	-	-	-	-
CCOC1OC(=O)C(Cl)=C1Nc1ccc(C)cc1 (stereo unspecified)	0	0	0	0	0	0
O=c1c2ccccc2sn1-c1ccc(S(=O)(=O)N2CCOCC2)cc1	-	50µM	-	?	-	-
CCN(CC)S(=O)(=O)c1ccc2c(c1)[nH]c(=S)n2CC	0	0	-	0	7.9µM	?
Cc1c(NC(=O)c2ccco2)cccc1C(=O)O	0	-	-	-	-	-
Cc1nc(N)sc1-c1csc(Nc2ccc(Cl)cn2)n1	?	?	?	?	10µM	?
CC(C)c1ccc(C(=O)O)c(O)c1	0	-	-	-	-	-
Cn1c(CNc2ccc(Cl)cc2)nc2ccccc21	0	0	0	0	0[12.7 µM]	0
CC(=O)c1ccc2c3c(ccc(O)c13)CC2	0	45µM	35µM	?	45µM	0
CN1CCN(C2=Nc3ccccc3Sc3ccc(Cl)cc32)CC1	0	-	-	-	0	-
CO/N=C(\C(=O)O)c1cn2ccsc2n1	2.2µM	-	-	-	-	-
COc1ccc(-c2csc(Nc3ccc(S(=O)(=O)Nc4cc(OC)nc(OC)n4)cc3)n2)cc1	?	?	44.7µM	?	0	23.8µM
CCOc1ccc2c(c1)SCC(=O)N2	0	-	-	-	-	-
Cc1c([N+](=O)[O-])c2ccc(O)cc2n1-c1ccccc1	0	0	0	0	0	0
CC(=O)Oc1ccc2cc(-c3nc4ccccc4n3C)c(=O)oc2c1	0	0	0	0	0	0
NC(=O)CO[C@@H]1CO[C@H]2[C@@H]1OC[C@@H]2NC(=O)Nc1cccc2ccccc12	0	-	-	-	-	-
Cc1ccc2oc(-c3ccc(Br)cc3)nc2c1	0	-	-	-	-	-
CN(C)/C=C(\C(=O)c1ccc(Cl)cc1)c1nnnn1-c1ccc(Cl)cc1	0	0	-	0	-	0
COc1cccc(C2c3cc4c(cc3OC(NNC(N)=O)C2C)OCO4)c1O (stereo unspecified)	15.8µM	?	-	0	-	0
COc1ccc(NC(=O)c2c(C)noc2C)cc1S(=O)(=O)N1CCCCC1	0	-	-	-	-	0
CCCOC(=O)c1ccc(NC(=O)C2CCCO2)cc1 (stereo unspecified)	0	0	0	0	0	0
SMILES	ALOX12 inh	JMJD2A Tudor	BAZ2B block	HP1b binding inh	G9a inh	PLK1 PBD inh
C(CCN1CCOCC1)CN1CCOCC1	0	-	-	-	-	0
CN(C)c1cc(-c2ccc(Br)cc2)oc(=O)c1Cl	0	0	?	0	50.1µM	0
Cc1cc(C(=O)OCC(=O)N2c3ccccc3CC2C)c(C)o1 (stereo unspecified)	0	0	0	0	11µM	0
Nc1c(S(=O)(=O)c2cccs2)c2nc3ccccc3nc2n1Cc1cccs1	0	0	0	0	0	0
CCN1CCN(C(=O)CCc2nc3ccccc3n2-c2ccccc2)CC1	0	0	0	0	?	0
S=c1[nH]nc(-c2cc(-c3ccccc3)n[nH]2)n1/N=C/c1ccc(Cl)c(Cl)c1	?	50µM	45µM	0	?	?
CC(=O)N[C@H]1CC[C@]2(C)CC[C@@H]([C@H](C)C(=O)NCc3ccco3)[C@H](O)[C@H]2[C@@H]1C	0	-	-	-	-	-
COc1ccc(C(=O)OCC(=O)NCc2ccco2)cc1OC	0	0	0	0	44.7µM	0
Cc1ccc(-c2nnc(N3CCC(C)CC3)c3ccccc23)cc1	0	0	0	0	0	0
NC(=O)CC(NC(=O)c1ccccc1)c1ccc(N2CCC(Cc3ccccc3)CC2)c([N+](=O)[O-])c1 (stereo unspecified)	0	?	0	0	-	0
N#C/C(=C/c1cn(-c2ccccc2)nc1-c1cccc(OCc2ccc(F)cc2)c1)C(=O)NCCCn1ccnc1	0	16µM	10µM	0	0	0
CN1C(=O)C(=O)/C(=C(/O)c2ccc(Br)cc2)C1c1cccc([N+](=O)[O-])c1 (stereo unspecified)	?	0	0	0	50µM	0
Cc1nc2ccccn2c1C(=O)NNC(=S)Nc1ccc(Cl)cc1	0	?	0	0	1.26µM	0
C[C@H](NC(=O)Cc1ccccc1)C(=O)N1CCC2(CC1)NCCc1[nH]cnc12	0	0	0	0	-	27µM
CC(=O)c1c(C)[nH]c(C(=O)NC2=NCCS2)c1C	0	0	50µM	0	0[12.7 µM]	0
COc1ccc(CNC(=O)N2CCC(Cc3nc(-c4ccncc4)n[nH]3)C2)cc1 (stereo unspecified)	0	-	-	-	-	-
CC(=O)/C(=N/Nc1ccc([N+](=O)[O-])cc1)N1CCCc2ccccc21	0	?	?	?	22µM	0
COC(=O)c1ccc(NC(=O)Cc2ccc(C)cc2)cc1	0	0	0	0	0	0
COc1ccc(C2=NNC(c3cccnc3)=Nc3ccc(OC)cc32)cc1	0	0	?	0	0	0
COc1ccc(-c2nc(-c3ccccc3)c(-c3ccc(F)cc3)[nH]2)c(OC)c1C	?	?	25.1µM	0	?	-
Cc1[nH]c(=S)sc1Cc1cccc(C(F)(F)F)c1	25µM	-	-	-	-	-
COC(=O)c1sc(NC(=S)NC(=O)c2cc(OC)c(OC)c(OC)c2)nc1C	0	0	0	0	71µM	0
COc1ccc(N2CCN(C(C)C(=O)Nc3nnc(C)s3)CC2)cc1 (stereo unspecified)	0	?	0	0	56.2µM	0
O=C(c1ccco1)n1nc(-c2ccco2)nc1SCc1ccccc1	0	0	0	0	0	0
O=C(c1ccccc1)N1N=C(c2ccco2)CC1c1cccs1 (stereo unspecified)	?	35µM	?	?	-	21µM
SMILES	ALOX12 inh	JMJD2A Tudor	BAZ2B block	HP1b binding inh	G9a inh	PLK1 PBD inh
O=C(Nc1ccc([C@H]2OCC(=O)N(Cc3ccc(F)cc3)[C@@H]2CO)cc1)c1cccc(F)c1	0	-	-	-	-	-
Cc1ccccc1-n1ccnc1SCC(=O)NCC1CCCO1 (stereo unspecified)	0	0	0	0	0	0
CCOC(=O)c1c(N)sc(=S)c2c1CCC2	?	?	45µM	?	?	?
CC(C)NC(=O)NC[C@H]1O[C@H](Cc2cc(COc3ccccc3)on2)CC[C@@H]1O	0	-	-	-	-	-
CCn1ccc(C(=O)Nc2cccc(Cl)c2)n1	0	0	0	0	0	0
Cc1ccc(C)c(C(=O)CSc2n[nH]c(-c3ccncc3)n2)c1	0	89µM	0	0	0	0
Cc1onc(-c2ccccc2)c1C(=O)NNC(=S)NC(=O)c1ccc2c(c1)OCO2	?	0	0	0	50µM	0
NS(=O)(=O)c1ccc(CNC(=O)c2cc(-c3cccnc3)nc3ccccc23)cc1	0	0	0	0	0	0

From PubChem BioAssay
